According to the supplement of paper PMC9433436:
± gives the standard deviation of the averaged measurements. The full ranking holds about 4,100 sequences; the median of “relative kcat/Km (krel) vs genomic leader AAAGAU” is about 1.7, and the highest 2% start at about 6.5. The list comes from a sample in which the highest values are over-represented; it also holds similar and randomly drawn sequences.

Target: T1, E. coli RNase P holoenzyme (M1 P RNA + rnpA protein) (UniProt P0A7Y8)
T1 sequence: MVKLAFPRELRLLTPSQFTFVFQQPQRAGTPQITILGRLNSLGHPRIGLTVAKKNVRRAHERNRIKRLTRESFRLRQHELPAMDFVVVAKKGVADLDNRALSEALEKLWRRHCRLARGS
Test: relative kcat/Km (krel) vs genomic leader AAAGAU (relative (reference leader = 1)); higher = faster RNase P cleavage
Experimental: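 HTS-Kin: a pool of ptRNA-Met (21C construct) with all 4096 combinations of 5' leader nucleotides N(-6) to N(-1) was processed in vitro by E. coli RNase P (P RNA + rnpA/C5 protein) under multiple-turnover conditions at 37 C, pH 8, 17.5 mM MgCl2. Residual substrate was Illumina-sequenced at several fractions reacted, and relative kcat/Km (krel) was computed by internal competition kinetics, calibrated to the genomic leader (AAAGAU = 1). The listed hexamer is the varied N(-6)..N(-1) leader (DNA letters), and it sits between a fixed 5' stem-loop flank (GCAUGCACGAAAGUGCGUGCUAUGAA) and the mature tRNA-Met starting GGCUACGUAGCUCAGUUGG. Two technical replicates are averaged.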

[1] = fraction of substrate reacted: ~9-10% (9.79% repeat 1, 9.1% repeat 2)
[2] = fraction of substrate reacted: ~13-16% (15.68% repeat 1, 13.17% repeat 2)
[3] = fraction of substrate reacted: ~26-29% (28.66% repeat 1, 26.4% repeat 2)

Sequence	relative kcat/Km [1]	relative kcat/Km [2]	relative kcat/Km [3]
GTCCCC	2.87 ± 2.5	4.17 ± 0.82	5.29 ± 1.4
TTTATT	2.77 ± 0.82	3.08 ± 0.42	4.5 ± 2.1
TTAAGA	1.95 ± 0.61	2.89 ± 0.47	3.88 ± 1.5
TCATAA	3.15 ± 1.2	4.17 ± 0.67	5.77 ± 2.2
TTTAAA	3.37 ± 1.6	3.88 ± 0.2	5.35 ± 2.1
ATCTTA	2.6 ± 0.64	3.89 ± 0.59	5.74 ± 2.1
ATCTAA	4.39 ± 1.5	5.55 ± 1.1	8.58 ± 3.4
TCGTAC	4.21 ± 1.1	5.11 ± 1.9	7.91 ± 3.5
TTGAGC	1.16 ± 0.28	1.24 ± 0.71	1.47 ± 0.22
TAGTAC	4.35 ± 1.3	5.28 ± 0.82	7.85 ± 3.4
TTTTCC	2.77 ± 1.4	2.75 ± 0.3	3.22 ± 0.98
GAAGGT	–	–	1.31 ± 0.065
GCCCTC	1.81 ± 0.28	2.28 ± 1.4	3.98 ± 1.6
TAAGGT	–	–	3.06 ± 1.8
GGTAAC	1.47 ± 0.022	1.618 ± 0.0045	2.64 ± 1.5
GGGTGC	0.876 ± 0.24	0.837 ± 0.025	1.04 ± 0.35
TCTCGG	1.19 ± 1.1	0.684 ± 0.45	1.04 ± 0.15
CCAACC	–	1.11 ± 0.49	1.3 ± 0.39
TTCCAC	5.3 ± 2	6.51 ± 1.3	9.46 ± 4.2
TCGTCT	3 ± 0.94	2.99 ± 1.4	4.35 ± 1.2
TACAAA	3.89 ± 1.8	5.2 ± 0.41	7.71 ± 3

Sequence	relative kcat/Km [1]	relative kcat/Km [2]	relative kcat/Km [3]
CAGAGG	–	–	0.599 ± 0.16
TTATGC	3.22 ± 0.63	4.29 ± 0.74	6.16 ± 2.8
ACGTTC	2.18 ± 0.36	2.45 ± 0.76	3.59 ± 1.4
GGAAAC	1.99 ± 1.4	1.61 ± 1.1	2.23 ± 0.17
CTTCAA	3.2 ± 2.3	3.11 ± 0.12	3.96 ± 1.1
CATTCA	2.03 ± 0.96	2.26 ± 0.27	2.76 ± 0.83
ATCACC	3.18 ± 0.62	3.68 ± 1	5.67 ± 2
ATCATT	3.39 ± 1.4	4.551 ± 0.032	6.49 ± 2.6
CGACCC	–	0.175 ± 0.13	1.47 ± 0.038
TCCCGC	4.31 ± 2.6	5.2 ± 0.32	7.32 ± 3.2
GTTCAT	3.32 ± 0.77	4.43 ± 0.92	6.51 ± 3
CACTGT	1.07 ± 0.037	0.947 ± 0.35	1.51 ± 1.1
ATCTGC	3.18 ± 0.4	3.94 ± 1.9	6.13 ± 3
CCCCGA	3.63 ± 1.8	4.05 ± 0.29	4.96 ± 1.9
CTCGTA	3.1 ± 0.69	3.21 ± 0.68	4.83 ± 2
GCGTAC	2.64 ± 0.68	1.98 ± 0.25	3.77 ± 1.5
TCCTGG	0.344 ± 0.27	0.715 ± 0.34	1.15 ± 1.1
GCATGA	1.91 ± 0.28	1.07 ± 0.63	2.21 ± 0.69
GGCTAC	1.69 ± 1.4	1.98 ± 0.51	2.81 ± 1.3
ATCAGA	3.76 ± 2	4.59 ± 0.2	7.03 ± 1.9
GGCATT	1.85 ± 0.77	2.15 ± 0.27	3.37 ± 1.4

Sequence	relative kcat/Km [1]	relative kcat/Km [2]	relative kcat/Km [3]
TACTCC	3.23 ± 0.81	5.06 ± 1	6.63 ± 2.8
TTTAAT	3.19 ± 1.8	3.87 ± 0.24	5.8 ± 2.3
ATCCCT	2.7 ± 0.55	3.48 ± 0.4	4.42 ± 1.8
ATGCTG	–	–	0.658 ± 0.54
ATATAT	3 ± 0.9	4.49 ± 0.51	6.84 ± 3.3
TACACA	3.05 ± 1.1	3.7 ± 0.067	5.53 ± 2.6
CTCAAA	4.31 ± 1.6	4.92 ± 1.4	8.02 ± 3.1
TCCTCT	3.55 ± 1.7	4.68 ± 1	6.72 ± 2.6
TTAATA	1.94 ± 0.59	2.09 ± 0.08	2.85 ± 1
TCATCG	1.66 ± 1.1	0.943 ± 0.074	1.96 ± 0.15
CTCACA	3.32 ± 0.59	3.94 ± 0.75	5.85 ± 2.7
ATATAA	2.75 ± 1.4	3.31 ± 0.47	4.9 ± 1.7
GAATAT	2.99 ± 0.33	4.3 ± 0.79	6.29 ± 3.4
ATCTCT	3.47 ± 1.2	4.36 ± 0.18	6.18 ± 2.7
CATCCC	2.17 ± 1.8	2.06 ± 1.1	1.96 ± 0.22
TCATAT	4.21 ± 1.4	5.49 ± 1	8.18 ± 3.4
TGCGAA	1.78 ± 0.26	1.82 ± 0.69	2.43 ± 0.68
GTTCAC	3.88 ± 0.89	4.82 ± 0.92	6.76 ± 2.6
AAACGA	2.12 ± 0.92	1.89 ± 0.67	2.21 ± 0.41
GGGCAA	–	1 ± 0.65	1.5 ± 0.79
